Hit rate of the full screen: of about 5,500 compounds, about 2,000 (36%) were called active. About 18% were inconclusive and are not listed. Some of the results follow. Values without a mark were called inactive. No stated cut-off is given here; in the data, active means normalized growth mostly below about 0.91 (no sharp cut-off); inconclusive means no clear call, values can overlap the other calls; inactive means mostly above about 0.92.
Assay: chemical genetic growth profiling, strain panel (AID 1159580);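 further: tested at 20 µM; growth read once vehicle control cultures reached saturation at 30 °C; 1 = growth at the plate median or of vehicle wells; lower values mean less growth of the strain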
Settings: growth OD

CC(C)=CCC1=C(O)c2ccccc2C(=O)C1=O
normalized growth (S. cerevisiae deletion strains, locus YJR075W, strain HOC1, active compounds read low): 1.03 | normalized growth (S. cerevisiae deletion strains, locus YKL009W, strain mrt4, active compounds read low): 0.945 | normalized growth (S. cerevisiae deletion strains, locus YKL068W, active compounds read low): 0.887 (active) | normalized growth (S. cerevisiae deletion strains, locus YKL085W, strain MDH1 (second series), active compounds read low): 0.884 (active) | normalized growth (S. cerevisiae deletion strains, locus YKL085W, strain MDH1, active compounds read low): 0.884 (active) | normalized growth (S. cerevisiae deletion strains, locus YKL160W, strain elf1, active compounds read low): 0.741 (active) | normalized growth (S. cerevisiae deletion strains, locus YKL190W, strain CNB1, active compounds read low): 0.951 | normalized growth (S. cerevisiae deletion strains, locus YKR001C, strain vps1, active compounds read low): 0.788 (active) | normalized growth (S. cerevisiae deletion strains, locus YKR026C, strain gcn3, active compounds read low): 0.775 (active) | normalized growth (S. cerevisiae deletion strains, locus YKR091W, strain srl3, active compounds read low): 0.809 (active) | normalized growth (S. cerevisiae deletion strains, locus YLL001W, strain dnm1, active compounds read low): 0.598 (active) | normalized growth (S. cerevisiae deletion strains, locus YLL026W, active compounds read low): 0.808 (active) | normalized growth (S. cerevisiae deletion strains, locus YLL041C, strain sdh2, active compounds read low): 0.815 (active) | normalized growth (S. cerevisiae deletion strains, locus YLR027C, strain aat2, active compounds read low): 0.823 (active) | normalized growth (S. cerevisiae deletion strains, locus YLR039C, strain RIC1, active compounds read low): 0.705 | normalized growth (S. cerevisiae deletion strains, locus YLR058C, strain SHM2, active compounds read low): 0.954 | normalized growth (S. cerevisiae deletion strains, locus YLR102C, strain apc9, active compounds read low): 0.963 | normalized growth (S. cerevisiae deletion strains, locus YLR113W, strain HOG1, active compounds read low): 0.965 | normalized growth (S. cerevisiae deletion strains, locus YLR221C, strain rsa3, active compounds read low): 0.819 (active) | normalized growth (S. cerevisiae deletion strains, locus YLR258W, strain gsy2, active compounds read low): 0.797 (active) | normalized growth (S. cerevisiae deletion strains, locus YLR262C, strain YPT6 (second series), active compounds read low): 0.334 (active) | normalized growth (S. cerevisiae deletion strains, locus YLR262C, strain YPT6, active compounds read low): 0.733 | normalized growth (S. cerevisiae deletion strains, locus YLR268W, strain sec22, active compounds read low): 0.879 (active) | normalized growth (S. cerevisiae deletion strains, locus YLR320W, strain mms22, active compounds read low): 0.741 (active) | normalized growth (S. cerevisiae deletion strains, locus YLR330W, strain CHS5, active compounds read low): 0.948 | normalized growth (S. cerevisiae deletion strains, locus YLR342W, strain FKS1 (second series), active compounds read low): 0.844 | normalized growth (S. cerevisiae deletion strains, locus YLR342W, strain FKS1, active compounds read low): 0.727 (active) | normalized growth (S. cerevisiae deletion strains, locus YLR357W, strain rsc2, active compounds read low): 0.837 (active) | normalized growth (S. cerevisiae deletion strains, locus YLR370C, strain arc18, active compounds read low): 0.806 (active) | normalized growth (S. cerevisiae deletion strains, locus YLR371W, strain rom2, active compounds read low): 0.939 | normalized growth (S. cerevisiae deletion strains, locus YLR384C, strain iki3, active compounds read low): 0.818 (active) | normalized growth (S. cerevisiae deletion strains, locus YLR418C, strain cdc73, active compounds read low): 1.03 | normalized growth (S. cerevisiae deletion strains, locus YML016C, strain PPZ1, active compounds read low): 0.958 | normalized growth (S. cerevisiae deletion strains, locus YML032C, strain rad52, active compounds read low): 0.906 | normalized growth (S. cerevisiae deletion strains, locus YML120C, strain ndi1, active compounds read low): 0.759 (active) | normalized growth (S. cerevisiae deletion strains, locus YML124C, strain tub3, active compounds read low): 0.935 | normalized growth (S. cerevisiae deletion strains, locus YMR058W, strain fet3, active compounds read low): 0.651 (active) | normalized growth (S. cerevisiae deletion strains, locus YMR078C, strain ctf18, active compounds read low): 0.921 | normalized growth (S. cerevisiae deletion strains, locus YMR125W, strain sto1, active compounds read low): 0.884 (active) | normalized growth (S. cerevisiae deletion strains, locus YMR129W, active compounds read low): 0.773 (active) | normalized growth (S. cerevisiae deletion strains, locus YMR205C, strain PFK2, active compounds read low): 0.837 (active) | normalized growth (S. cerevisiae deletion strains, locus YMR223W, strain ubp8, active compounds read low): 0.864 (active) | normalized growth (S. cerevisiae deletion strains, locus YMR231W, strain pep5, active compounds read low): 0.791 (active) | normalized growth (S. cerevisiae deletion strains, locus YMR263W, strain SAP30, active compounds read low): 1.01 | normalized growth (S. cerevisiae deletion strains, locus YMR307W, strain GAS1, active compounds read low): 0.721 | normalized growth (S. cerevisiae deletion strains, locus YNL067W, strain RPL9B, active compounds read low): 0.989 | normalized growth (S. cerevisiae deletion strains, locus YNL071W, strain lat1, active compounds read low): 0.837 (active) | normalized growth (S. cerevisiae deletion strains, locus YNL128W, strain TEP1, active compounds read low): 0.945 | normalized growth (S. cerevisiae deletion strains, locus YNL153C, strain GIM3, active compounds read low): 0.965 | normalized growth (S. cerevisiae deletion strains, locus YNL183C, strain NPR1, active compounds read low): 0.914 | normalized growth (S. cerevisiae deletion strains, locus YNL209W, strain ssb2, active compounds read low): 0.715 (active) | normalized growth (S. cerevisiae deletion strains, locus YNL233W, strain BNI4, active compounds read low): 0.964 | normalized growth (S. cerevisiae deletion strains, locus YNL248C, strain rpa49, active compounds read low): 0.974 | normalized growth (S. cerevisiae deletion strains, locus YNL250W, strain rad50, active compounds read low): 0.897 (active) | normalized growth (S. cerevisiae deletion strains, locus YNL271C, strain bni1, active compounds read low): 0.892 (active) | normalized growth (S. cerevisiae deletion strains, locus YNL298W, strain CLA4, active compounds read low): 0.914 | normalized growth (S. cerevisiae deletion strains, locus YNL307C, strain MCK1, active compounds read low): 0.904 (active) | normalized growth (S. cerevisiae deletion strains, locus YNL322C, strain KRE1 (second series), active compounds read low): 0.791 (active) | normalized growth (S. cerevisiae deletion strains, locus YNL322C, strain KRE1, active compounds read low): 0.934 | normalized growth (S. cerevisiae deletion strains, locus YNR049C, strain mso1, active compounds read low): 0.772 (active) | normalized growth (S. cerevisiae deletion strains, locus YNR052C, strain pop2, active compounds read low): 0.918 | normalized growth (S. cerevisiae deletion strains, locus YOL006C, strain TOP1, active compounds read low): 0.29 (active) | normalized growth (S. cerevisiae deletion strains, locus YOL012C, strain htz1): 1.37 | normalized growth (S. cerevisiae deletion strains, locus YOL147C, strain pex11, active compounds read low): 0.953 | normalized growth (S. cerevisiae deletion strains, locus YOR001W, strain rrp6, active compounds read low): 0.864 (active) | normalized growth (S. cerevisiae deletion strains, locus YOR061W, strain CKA2, active compounds read low): 0.953 | normalized growth (S. cerevisiae deletion strains, locus YOR069W, strain VPS5, active compounds read low): 0.934 | normalized growth (S. cerevisiae deletion strains, locus YOR070C, strain gyp1, active compounds read low): 0.821 (active) | normalized growth (S. cerevisiae deletion strains, locus YOR080W, strain dia2, active compounds read low): 0.789 (active) | normalized growth (S. cerevisiae deletion strains, locus YOR083W, strain WHI5, active compounds read low): 0.772 (active) | normalized growth (S. cerevisiae deletion strains, locus YOR106W, strain vam3, active compounds read low): 0.595 (active) | normalized growth (S. cerevisiae deletion strains, locus YOR136W, strain idh2, active compounds read low): 0.928 | normalized growth (S. cerevisiae deletion strains, locus YOR144C, strain elg1, active compounds read low): 0.933 (active) | normalized growth (S. cerevisiae deletion strains, locus YOR184W, strain ser1, active compounds read low): 0.894 | normalized growth (S. cerevisiae deletion strains, locus YOR231W, strain MKK1, active compounds read low): 0.966 | normalized growth (S. cerevisiae deletion strains, locus YOR265W, strain rbl2, active compounds read low): 0.822 (active) | normalized growth (S. cerevisiae deletion strains, locus YOR270C, strain vph1, active compounds read low): 0.294 (active) | normalized growth (S. cerevisiae deletion strains, locus YOR290C, strain snf2, active compounds read low): 0.778 (active) | normalized growth (S. cerevisiae deletion strains, locus YOR316C, strain cot1, active compounds read low): 0.968 | normalized growth (S. cerevisiae deletion strains, locus YPL051W, strain arl3, active compounds read low): 0.657 (active) | normalized growth (S. cerevisiae deletion strains, locus YPL055C, strain LGE1, active compounds read low): 1.05 | normalized growth (S. cerevisiae deletion strains, locus YPL078C, strain atp4, active compounds read low): 0.678 (active) | normalized growth (S. cerevisiae deletion strains, locus YPL106C, strain sse1, active compounds read low): 0.816 (active) | normalized growth (S. cerevisiae deletion strains, locus YPL240C, strain hsp82, active compounds read low): 0.825 (active) | normalized growth (S. cerevisiae deletion strains, locus YPL241C, strain CIN2, active compounds read low): 0.925 (active) | normalized growth (S. cerevisiae deletion strains, locus YPL256C, strain CLN2, active compounds read low): 1.02 | normalized growth (S. cerevisiae deletion strains, locus YPR119W, strain clb2, active compounds read low): 0.967 | normalized growth (S. cerevisiae deletion strains, locus YPR141C, strain kar3, active compounds read low): 0.839 (active) | normalized growth (S. cerevisiae deletion strains, locus YPR163C, strain tif3, active compounds read low): 0.957 | normalized growth (S. cerevisiae deletion strains, locus YPR167C, strain met16, active compounds read low): 0.937 | normalized growth (S. cerevisiae deletion strains, strain wtn01, active compounds read low): 0.951 | normalized growth (S. cerevisiae strains, strain wild type, active compounds read low): 0.934

Source: PubChem BioAssay AID1159580 (chemical genetic matrix, 2015)
